In PubChem BioAssay (EPA / NIEHS):
The source holds several records for some structures; these can differ, active in one and inactive in another. Activity calls are given as the source filed them. How the source made its calls: active means hit-call score of the fitted dose curve at least 0.9, where 1 is the maximum; inactive means score below 0.9.

Columns and labels:
[1] = target: Transcription factor E2F1 (Homo sapiens) (UniProt Q01094); assay: ATG_E2F_CIS: Attagene CIS-FACTORIAL HepG2 Assay for human E2F Transcription Factor 1 (AID 2282935); details: HepG2 Attagene cis-reporter, E2F reporter RNA transcripts; actives raise or lower the signal
Chain of Transcription factor E2F1 (Homo sapiens) (Q01094 whole entry, looked up): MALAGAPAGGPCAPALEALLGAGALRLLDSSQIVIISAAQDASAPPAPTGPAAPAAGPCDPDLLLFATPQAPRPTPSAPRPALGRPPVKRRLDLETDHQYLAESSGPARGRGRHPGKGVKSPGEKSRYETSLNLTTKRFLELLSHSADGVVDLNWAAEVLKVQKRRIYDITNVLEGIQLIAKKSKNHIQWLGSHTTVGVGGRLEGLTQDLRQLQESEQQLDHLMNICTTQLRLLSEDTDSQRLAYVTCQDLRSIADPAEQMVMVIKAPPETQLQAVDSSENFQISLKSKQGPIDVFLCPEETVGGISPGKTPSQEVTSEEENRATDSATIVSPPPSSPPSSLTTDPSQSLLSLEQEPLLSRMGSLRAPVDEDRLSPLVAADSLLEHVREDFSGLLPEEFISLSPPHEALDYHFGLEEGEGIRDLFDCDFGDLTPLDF
Summary of the method: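 Fluorescent RT-PCR products, digested with HpaI for 2 h at 37 C, are separated by capillary electrophoresis. Source RNA comes from transfected HepG2 cultures treated for 24 h.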

[2] = ATG_E_Box_CIS: Attagene CIS-FACTORIAL HepG2 Assay for human Enhancer Box (E-box) (AID 2282936); details: HepG2 E-box cis-reporter transcription, actives raise or lower the signal
Summary of the method: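 Fluorescent reporter fragments separated by capillary electrophoresis gave the signal; mRNA came from HepG2 cells transfected with cis-element reporters and treated 24 h. Curves fitted bidirectionally relative to DMSO controls.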

[3] = ATG_M_61_CIS: Attagene CIS-FACTORIAL HepG2 Assay for M61 Transcription Factor (Internal Marker) (AID 2282937); details: HepG2 Attagene CIS-FACTORIAL M61 internal marker reporter; actives raise or lower the signal
Summary of the method: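 Cells were transfected with reporter units under cis-regulatory promoters, treated with chemicals for 24 h, then lysed for RNA. Reporter transcripts were quantified by RT-PCR and capillary electrophoresis, and activity was fitted bidirectionally against DMSO.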

[4] = ATG_EGR_CIS: Attagene CIS-FACTORIAL HepG2 Assay for human Early Growth Response 1 (EGR1) (AID 2282938); details: HepG2 Attagene CIS-FACTORIAL EGR reporter mRNA; actives raise or lower the signal
Summary of the method: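 Endogenous TF activity in HepG2 liver cells was gauged through cis-promoter reporter constructs transiently transfected. After 24 h dosing, reporter mRNA was quantified by RT-PCR and capillary electrophoresis, and curves fitted in both directions versus DMSO.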

[5] = ATG_M_19_CIS: Attagene CIS-FACTORIAL HepG2 Assay for M19 Transcription Factor (Internal Marker) (AID 2282939); details: HepG2 Attagene CIS-FACTORIAL M19 internal marker reporter; actives raise or lower the signal
Summary of the method: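 HepG2 cells transiently transfected with cis-regulated multiple reporter transcription units were dosed for 24 h; reporter mRNA was quantified by RT-PCR, 6-FAM primer-extension labelling, HpaI digestion and capillary electrophoresis, with bidirectional fitting against DMSO baseline.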

[6] = ATG_ERE_CIS: Attagene CIS-FACTORIAL HepG2 Assay for Estrogen Response Element (ERE) (AID 2282940); details: HepG2 ERE cis-reporter, Attagene RNA transcript; actives raise or lower the signal
Summary of the method: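 HepG2 cells transiently transfected with cis-promoter-driven multiplexed reporter transcription units report endogenous TF activity. After 24 h compound exposure, reporter mRNA is quantified by RT-PCR with capillary electrophoresis fluorescence; bidirectional fitting versus DMSO baseline.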

[7] = ATG_Ets_CIS: Attagene CIS-FACTORIAL HepG2 Assay for human Erythroblast Transformation Specific (ETS) (AID 2282941); details: HepG2 ETS cis-reporter transcription, actives raise or lower the signal
Summary of the method: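 Endogenous transcription factor activity read as reporter mRNA via RT-PCR and capillary electrophoresis, with gain or loss fitted bidirectionally against DMSO. Human HepG2 liver cells, transiently transfected CIS reporter constructs, 24 h exposure.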

[8] = target: Hepatocyte nuclear factor 3-beta (Homo sapiens) (UniProt Q9Y261); assay: ATG_FoxA2_CIS: Attagene CIS-FACTORIAL HepG2 Assay for human Forkhead box A2 (FOXA2) (AID 2282942); details: HepG2 cis-reporter transcription factor activity, 24 h; actives raise or lower the signal
Chain of Hepatocyte nuclear factor 3-beta (Homo sapiens) (Q9Y261 whole entry, looked up): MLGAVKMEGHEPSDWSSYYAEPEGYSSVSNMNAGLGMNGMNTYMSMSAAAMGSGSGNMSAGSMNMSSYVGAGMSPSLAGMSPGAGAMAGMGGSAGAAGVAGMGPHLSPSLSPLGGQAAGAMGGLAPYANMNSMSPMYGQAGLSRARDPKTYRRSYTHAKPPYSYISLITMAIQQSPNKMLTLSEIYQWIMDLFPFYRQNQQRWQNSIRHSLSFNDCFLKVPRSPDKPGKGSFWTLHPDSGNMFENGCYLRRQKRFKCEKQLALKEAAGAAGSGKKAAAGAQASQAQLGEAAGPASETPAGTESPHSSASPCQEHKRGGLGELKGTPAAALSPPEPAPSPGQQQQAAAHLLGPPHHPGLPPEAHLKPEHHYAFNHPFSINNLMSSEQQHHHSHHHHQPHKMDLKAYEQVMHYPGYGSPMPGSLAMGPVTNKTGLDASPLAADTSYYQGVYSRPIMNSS
Summary of the method: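 Endogenous transcription factor activity was read in HepG2 cells carrying transiently transfected cis-promoter reporter units. After 24 h dosing, reporter mRNA was quantified by RT-PCR and capillary electrophoresis, and values fitted bidirectionally versus DMSO.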

[9] = ATG_FoxO_CIS: Attagene CIS-FACTORIAL HepG2 Assay for human Forkhead box O (FoxO) (AID 2282943); details: HepG2 Attagene cis-reporter, FoxO element, mRNA; actives raise or lower the signal
Summary of the method: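 HepG2, transient MRTU transfection (cis element, endogenous TFs). Dose 24 h. TriZol RNA → oligo(dT) RT → PCR → 6-FAM primer extension → HpaI cut → CE. Gain/loss vs DMSO.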

[10] = ATG_GATA_CIS: Attagene CIS-FACTORIAL HepG2 Assay for human GATA Binding Protein (AID 2282944); details: HepG2 GATA cis-element reporter, Attagene multiplex mRNA; actives raise or lower the signal
Summary of the method: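 HepG2 cells transiently transfected with multiplexed cis-element reporter units reflecting endogenous transcription factor activity; reporter mRNA measured after 24 h dosing by RT-PCR, 6-FAM labeling, HpaI digestion and capillary electrophoresis. Bidirectional fitting versus DMSO baseline.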

[11] = ATG_GLI_CIS: Attagene CIS-FACTORIAL HepG2 Assay for human Zinc Finger Protein GLI1 (AID 2282945); details: HepG2, Attagene cis-factorial reporter mRNA, GLI element; actives raise or lower the signal
Summary of the method: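 Bidirectional curve fits relative to DMSO, using reporter mRNA levels from RT-PCR plus capillary electrophoresis. Cells were HepG2 transiently carrying cis-regulated reporter constructs, harvested 24 h after dosing.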

[12] = target: Bile acid receptor (Homo sapiens) (UniProt Q96RI1); assay: ATG_IR1_CIS: Attagene CIS-FACTORIAL HepG2 Assay for human Nuclear Receptor Subfamily 1 Group H Member 4 (NR1H4), IR1 submotif (AID 2282946); details: IR1 reporter transcription, actives raise or lower the signal
Chain of Bile acid receptor (Homo sapiens) (Q96RI1 whole entry, looked up): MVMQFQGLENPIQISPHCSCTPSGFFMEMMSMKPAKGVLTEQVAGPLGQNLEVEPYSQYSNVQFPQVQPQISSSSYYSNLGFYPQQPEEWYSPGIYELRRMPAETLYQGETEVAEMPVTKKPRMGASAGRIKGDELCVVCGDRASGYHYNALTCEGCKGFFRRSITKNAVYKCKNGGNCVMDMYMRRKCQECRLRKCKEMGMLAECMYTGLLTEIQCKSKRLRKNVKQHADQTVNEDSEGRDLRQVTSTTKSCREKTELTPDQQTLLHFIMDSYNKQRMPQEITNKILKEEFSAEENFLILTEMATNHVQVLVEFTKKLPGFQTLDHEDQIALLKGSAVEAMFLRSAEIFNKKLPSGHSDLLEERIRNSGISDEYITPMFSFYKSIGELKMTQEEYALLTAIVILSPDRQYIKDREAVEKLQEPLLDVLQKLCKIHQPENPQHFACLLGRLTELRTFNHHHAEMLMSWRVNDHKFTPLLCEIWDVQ
Summary of the method: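 HepG2 cells transiently transfected with multiplexed cis-element reporter units read endogenous transcription factor activity. After 24 h compound exposure, reporter mRNA was quantified by RT-PCR, fluorescent labelling, HpaI digestion and capillary electrophoresis; bidirectional fitting versus DMSO baseline.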

[13] = ATG_GRE_CIS: Attagene CIS-FACTORIAL HepG2 Assay for human Glucocorticoid Response Elements (GRE) (AID 2282947); details: HepG2 GRE cis-reporter, Attagene multiplex mRNA; actives raise or lower the signal
Summary of the method: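 Multiplexed cis-reporter mRNA induction, HepG2, 24 h post-dose. RT-PCR, FAM-labelled, HpaI-digested amplicons by CE. Bidirectional fit vs DMSO.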

[14] = ATG_ISRE_CIS: Attagene CIS-FACTORIAL HepG2 Assay for human Interferon Regulatory Factor 1 (IRF1) binding to an Interferon-Stimulated Response Element (ISRE) (AID 2282948); details: HepG2 ISRE cis-reporter (Attagene), mRNA transcription readout; actives raise or lower the signal
Summary of the method: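 Endogenous transcription factor activity read as reporter transcript abundance via RT-PCR and capillary electrophoresis. HepG2 cells transiently transfected, 24 h chemical exposure. Gain or loss fitted against DMSO baseline.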

[15] = ATG_M_32_CIS: Attagene CIS-FACTORIAL HepG2 Assay for M32 Transcription Factor (Internal Marker) (AID 2282949); details: HepG2 Attagene cis-factorial M32 reporter, mRNA; actives raise or lower the signal;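 further: background control marker of the multiplexed CIS panel rather than a real target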
Summary of the method: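 Using DMSO as baseline, bidirectional curve fits were applied to reporter mRNA signals. These came from transiently transfected HepG2 cells exposed for 24 h, with RNA analysed by RT-PCR, FAM primer extension, HpaI digestion and CE.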

[16] = ATG_M_06_CIS: Attagene CIS-FACTORIAL HepG2 Assay for M06 Transcription Factor (Internal Marker) (AID 2282950); details: HepG2 Attagene CIS-FACTORIAL M06 internal marker reporter; actives raise or lower the signal
Summary of the method: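 HepG2 cells transiently transfected with cis-regulated multiple reporter transcription units were exposed to chemical for 24 h; reporter mRNA was quantified by RT-PCR, 6-FAM primer labelling, HpaI digestion and capillary electrophoresis, fitted bidirectionally against DMSO.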

[17] = target: Hypoxia-inducible factor 1-alpha (Homo sapiens) (UniProt Q16665); assay: ATG_HIF1a_CIS: Attagene CIS-FACTORIAL HepG2 Assay for human Hypoxia Inducible Factor 1 (HIF1A) (AID 2282951); details: HepG2 Attagene cis-factorial HIF1a reporter transcription; actives raise or lower the signal
Chain of Hypoxia-inducible factor 1-alpha (Homo sapiens) (Q16665 whole entry, looked up): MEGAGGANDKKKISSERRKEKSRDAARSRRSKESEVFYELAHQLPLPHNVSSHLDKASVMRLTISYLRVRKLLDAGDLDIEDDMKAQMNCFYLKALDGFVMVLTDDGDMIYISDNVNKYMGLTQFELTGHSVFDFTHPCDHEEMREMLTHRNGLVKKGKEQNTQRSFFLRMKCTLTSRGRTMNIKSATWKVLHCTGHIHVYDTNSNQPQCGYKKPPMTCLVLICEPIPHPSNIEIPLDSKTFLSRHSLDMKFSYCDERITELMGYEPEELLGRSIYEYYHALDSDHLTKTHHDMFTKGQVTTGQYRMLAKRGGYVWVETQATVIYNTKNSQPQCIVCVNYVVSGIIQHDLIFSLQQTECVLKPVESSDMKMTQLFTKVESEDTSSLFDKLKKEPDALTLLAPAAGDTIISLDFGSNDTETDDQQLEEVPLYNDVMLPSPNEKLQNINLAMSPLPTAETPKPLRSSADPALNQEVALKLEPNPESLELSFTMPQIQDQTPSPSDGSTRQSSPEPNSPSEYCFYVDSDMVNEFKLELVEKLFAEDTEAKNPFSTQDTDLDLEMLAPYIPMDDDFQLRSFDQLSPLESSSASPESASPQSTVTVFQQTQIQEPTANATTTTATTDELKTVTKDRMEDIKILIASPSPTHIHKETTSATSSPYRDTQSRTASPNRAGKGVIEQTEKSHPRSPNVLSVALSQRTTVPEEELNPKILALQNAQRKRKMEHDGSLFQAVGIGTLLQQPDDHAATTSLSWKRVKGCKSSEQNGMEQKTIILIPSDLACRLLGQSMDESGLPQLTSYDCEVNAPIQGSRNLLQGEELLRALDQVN
Summary of the method: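 Measures endogenous transcription-factor activity through cis-regulated reporter mRNA in HepG2. Cells dosed 24 h; transcripts quantified by RT-PCR with 6-FAM-labelled products separated by capillary electrophoresis; DMSO serves as negative control.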

[18] = target: Hepatocyte nuclear factor 6 (Homo sapiens) (UniProt Q9UBC0); assay: ATG_HNF6_CIS: Attagene CIS-FACTORIAL HepG2 Assay for human Hepatocyte Nuclear Factor 6 (HNF6) (AID 2282952); details: HepG2 Attagene cis-factorial HNF6 reporter transcription; actives raise or lower the signal
Chain of Hepatocyte nuclear factor 6 (Homo sapiens) (Q9UBC0 whole entry, looked up): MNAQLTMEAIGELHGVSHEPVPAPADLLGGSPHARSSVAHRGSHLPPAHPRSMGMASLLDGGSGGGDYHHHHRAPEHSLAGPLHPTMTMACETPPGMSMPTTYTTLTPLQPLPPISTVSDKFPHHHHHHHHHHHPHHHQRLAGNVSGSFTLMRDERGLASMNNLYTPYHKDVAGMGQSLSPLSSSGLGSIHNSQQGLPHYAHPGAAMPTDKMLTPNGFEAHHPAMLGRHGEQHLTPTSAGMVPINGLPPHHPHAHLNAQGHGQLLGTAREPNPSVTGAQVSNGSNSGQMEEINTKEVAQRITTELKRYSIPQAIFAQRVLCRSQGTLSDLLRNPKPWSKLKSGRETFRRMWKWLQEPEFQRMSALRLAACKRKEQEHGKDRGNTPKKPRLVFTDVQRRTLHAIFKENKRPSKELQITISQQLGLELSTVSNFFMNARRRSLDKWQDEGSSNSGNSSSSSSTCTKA
Summary of the method: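 Endogenous factor activity read in transiently transfected HepG2 via promoter-regulated reporter transcripts. RNA harvested 24 h post-dosing, reverse-transcribed, PCR-amplified, FAM-labelled, HpaI-digested and resolved by capillary electrophoresis; fitted in both directions against DMSO.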

[19] = target: Heat shock factor protein 1 (Homo sapiens) (UniProt Q00613); assay: ATG_HSE_CIS: Attagene CIS-FACTORIAL HepG2 Assay for human Heat Shock Transcription Factor 1 (HSE) (AID 2282953); details: HepG2 HSE cis-reporter, Attagene RNA transcription; actives raise or lower the signal
Chain of Heat shock factor protein 1 (Homo sapiens) (Q00613 whole entry, looked up): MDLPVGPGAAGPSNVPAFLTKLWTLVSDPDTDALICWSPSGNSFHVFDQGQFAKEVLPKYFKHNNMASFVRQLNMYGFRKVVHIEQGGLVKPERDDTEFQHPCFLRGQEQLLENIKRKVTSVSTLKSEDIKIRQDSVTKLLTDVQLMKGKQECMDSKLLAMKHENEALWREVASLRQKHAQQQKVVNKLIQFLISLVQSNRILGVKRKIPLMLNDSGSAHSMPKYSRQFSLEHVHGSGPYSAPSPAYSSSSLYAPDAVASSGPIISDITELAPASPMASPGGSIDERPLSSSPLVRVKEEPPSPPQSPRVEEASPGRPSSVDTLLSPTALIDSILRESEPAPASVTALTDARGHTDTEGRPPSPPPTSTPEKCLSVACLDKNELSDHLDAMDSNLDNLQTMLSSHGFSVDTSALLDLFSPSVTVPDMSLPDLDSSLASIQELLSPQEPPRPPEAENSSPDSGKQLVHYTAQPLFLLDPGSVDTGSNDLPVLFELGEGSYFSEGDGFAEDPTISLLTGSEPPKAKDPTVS
Summary of the method: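 HepG2 cells transiently transfected with multiple reporter transcription units under cis-regulatory promoter control, measuring endogenous transcription factor activity. After 24 h chemical exposure, reporter mRNA quantified by RT-PCR, fluorescent labelling, HpaI digestion and capillary electrophoresis; bidirectional fit versus DMSO.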

[20] = ATG_MRE_CIS: Attagene CIS-FACTORIAL HepG2 Assay for human Metal Responsive Element (MRE) (AID 2282954); details: HepG2 MRE cis-reporter transcription, Attagene multiplex; actives raise or lower the signal
Summary of the method: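 Multiplexed cis-reporter assay in human HepG2 liver cells, 24 h incubation with test chemical. Reporter transcripts measured by RT-PCR and capillary electrophoresis; values from bidirectional curve fitting versus DMSO.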

Measured: AC50

OCC(F)(F)C(F)(F)C(F)(F)C(F)F
inactive: all assays above

c1ccc(B(c2ccccc2)c2ccccc2)cc1
active: [2] 160 µM | [6] 9.96 µM | [17] 58.4 µM | [20] 51.6 µM
inactive: all other assays above

O=C(O)C(F)(F)C(F)(F)C(F)(F)F
active: [6] 150 µM
inactive: [1] | [2] | [3] | [4] | [5] | [6] | [7] | [8] | [9] | [10] | [11] | [13] | [14] | [15] | [16] | [17] | [18] | [19] | [20]

Cc1ccc(S(=O)(=O)OCC(F)(F)C(F)(F)C(F)(F)C(F)(F)C(F)(F)C(F)F)cc1
inactive: all assays above

C=C(C)C(=O)OCC(F)(F)C(F)(F)C(F)(F)C(F)(F)C(F)(F)C(F)(F)C(F)(F)F
active: [6] 16.2 µM
not listed: [13]
inactive: all other assays above

CCCCOCCOCCOC(=O)CCCCC(=O)OCCOCCOCCCC
inactive: all assays above

C=C(C)C(=O)OCC(F)(F)C(F)(F)C(F)(F)F
inactive: [1] | [2] | [3] | [4] | [5] | [6] | [7] | [8] | [9] | [10] | [11] | [12] | [13] | [14] | [15] | [16] | [17] | [18] | [19] | [20]
active: [6] 30.8 µM
